Data as given in PMC5540273 (PLoS ONE, 2017).

Tests used:
Conditions in all cases: concentration: 1 μM, replicates: in singlicate; n = 1
PDGFRB = system: PDGFRB
PDPK1 = system: PDPK1
PFTAIRE2 = system: PFTAIRE2
PFTK1 = system: T1, PFTK1
T1 construct: gene CDK14

PHKG1 = system: PHKG1
PHKG2 = system: PHKG2
PIK3C2B = system: PIK3C2B
PIK3C2G = system: PIK3C2G
PIK3CA = system: PIK3CA
PIK3CB = system: PIK3CB
PIK3CD = system: PIK3CD
PIK3CG = system: PIK3CG
PIK4CB = system: T2, PIK4CB
T2 construct: gene PI4KB

PIKFYVE = system: PIKFYVE
PIM1 = system: PIM1
PIM2 = system: PIM2
PIM3 = system: PIM3
PIP5K1A = system: PIP5K1A
PIP5K1C = system: PIP5K1C
PIP5K2B = system: PIP5K2B
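Also: KINOMEscan kinase panel screen.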

| Compound | %Inh (PDGFRB) | %Inh (PDPK1) | %Inh (PFTAIRE2) | %Inh (PFTK1) | %Inh (PHKG1) | %Inh (PHKG2) | %Inh (PIK3C2B) | %Inh (PIK3C2G) | %Inh (PIK3CA) | %Inh (PIK3CB) | %Inh (PIK3CD) | %Inh (PIK3CG) | %Inh (PIK4CB) | %Inh (PIKFYVE) | %Inh (PIM1) | %Inh (PIM2) | %Inh (PIM3) | %Inh (PIP5K1A) | %Inh (PIP5K1C) | %Inh (PIP5K2B) |
| --- | --- | --- | --- | --- | --- | --- | --- | --- | --- | --- | --- | --- | --- | --- | --- | --- | --- | --- | --- | --- |
| CC(=O)Nc1n[nH]c2ncc(-c3ccccc3)cc12 [SB-548492] | 90% | 0% | 14% | 12% | 2% | 0% | 3% | 23% | 0% | 0% | 0% | 26% | 44% | 0% | 7% | 0% | 14% | 10% | 0% | 8% |
| Cn1ccc2ncnc(Nc3ccc(Oc4cccc(Cl)c4)c(Cl)c3)c21 | 4% | 22% | 24% | 0% | 0% | 10% | 0% | 28% | 10% | 60% | 8% | 8% | 0% | 0% | 8% | 17% | 22% | 0% | 0% | 54% |
| CCn1c(-c2ccncc2)nc2cnccc21 [SB-735216] | 1% | 0% | 0% | 3% | 3% | 0% | 19% | 0% | 0% | 0% | 0% | 14% | 21% | 0% | 0% | 0% | 21% | 28% | 0% | 23% |
| OCCOCCn1ccc2ncnc(Nc3ccc(Oc4cccc(Cl)c4)c(Cl)c3)c21 | 0% | 13% | 0% | 10% | 0% | 26% | 0% | 0% | 0% | 0% | 0% | 0% | 0% | 25% | 2% | 0% | 5% | 0% | 34% | 0% |
| Cl.O=S(=O)(c1cccc(F)c1)c1ccc(Nc2ncnc3cc(Br)sc23)cc1Cl [GSK306886] | 46% | 0% | 24% | 21% | 0% | 0% | 28% | 0% | 0% | 0% | 21% | 5% | 6% | 0% | 14% | 0% | 0% | 9% | 70% | 3% |
| FC(F)(F)c1ccc(-c2nn3ncccc3c2-c2ccnc(Nc3cccc(C(F)(F)F)c3)n2)cc1 [GW828205] | 9% | 0% | 0% | 48% | 9% | 0% | 0% | 0% | 0% | 0% | 0% | 0% | 0% | 0% | 12% | 17% | 32% | 53% | 0% | 0% |
| Nc1nc(-c2ccc3c(N)n[nH]c3c2)cc(N2CCC[C@@H](C(=O)Nc3ccccc3)C2)n1.O=C(O)C(F)(F)F.O=C(O)C(F)(F)F [GSK2288359] | 31% |  | 18% | 16% | 0% | 2% | 1% | 42% | 4% | 0% | 31% | 13% | 6% | 4% | 20% | 0% | 5% | 0% | 30% | 8% |
| O=C(CCO)NCCn1ccc2ncnc(Nc3ccc(Oc4cccc(C(F)(F)F)c4)c(Cl)c3)c21 | 0% | 0% | 0% | 19% | 0% | 3% | 0% | 0% | 0% | 0% | 0% | 0% | 0% | 34% | 0% | 0% | 0% | 0% | 41% | 5% |
| O=c1cc(N2CCOCC2)nc2n(Cc3cccc(Cl)c3)ccn12 [GSK2296823] | 15% | 0% | 14% | 18% | 0% | 0% | 6% | 0% | 0% | 98.5% | 68% | 0% | 2% | 0% | 0% | 0% | 0% | 0% | 8% | 11% |
| Fc1cccc(COc2ccc(Nc3ncnc4cc[nH]c34)cc2Cl)c1 | 25% | 4% | 17% | 12% | 0% | 7% | 32% | 17% | 0% | 32% | 17% | 9% | 12% | 0% | 26% | 13% | 34% | 0% | 0% | 16% |
| COc1ccc(NC(=O)c2ccc(-c3cc(-c4nnc(C)o4)ccc3C)cc2)cc1 [GW595885] | 47% | 0% | 0% | 5% | 3% | 0% | 0% | 0% | 0% | 0% | 0% | 0% | 0% | 13% | 0% | 0% | 0% | 7% | 1% | 10% |
